Reference: PubChem BioAssay (EPA / NIEHS)
Results filed as inconclusive are left out. Some structures have more than one record in an assay (separate samples or runs), and their calls can disagree. Calls of active or inactive are those of the source. The calls were made as follows: active = hit-call score of the fitted dose curve at least 0.9, where 1 is the maximum; inconclusive = response in the unintended direction; inactive = score below 0.9.

Read-out: HMG-CoA synthase (HMGCS2), HMGCS2 (gene 3158)
Experiment: CLD_HMGCS2_48hr: CellzDirect (CLD) Gene Expression Assay for HMG-CoA synthase (HMGCS2) at 48 hours (AID 2283711)
Description: CLD_48hr is a cell-based, multiplexed-readout assay that uses hepatocyte, a human liver primary cell, with measurements taken at 48 hours after chemical dosing in a 96-well plate.CLD_HMGCS2_48hr is one of 16 assay component(s) measured or calculated from the CLD_48hr assay. It is designed to make measurements of mRNA induction, a form of inducible reporter, as detected with chemiluminescence signals by Quantitative Nuclease Protection Assay (qNPA) technology.Data from the assay component CLD_HMGCS2_48hr was analyzed at the endpoint, CLD_HMGCS2_48hr, in the positive analysis fitting direction relative to DMSO as the negative control and baseline of activity. Using a type of inducible reporter, gain-of-signal activity can be used to understand changes in the reporter gene as they relate to the gene HMGCS2. Furthermore, this assay endpoint can be referred to as a primary readout. To generalize the intended target to other relatable targets, this assay endpoint is annotated to the lyase intended target family, where subfamily is HMG-CoA synthase.
Human hepatocyte cultures were treated daily for two consecutive days with fresh dosing solutions containing appropriate concentrations of the 320 ToxCast chemicals (chemical identities were blinded to CellzDirect and other ToxCast collaborators), vehicle control (0.2% DMSO), and positive control inducers as summarized in Table 1. Due to the large number of treatment groups and chemicals examined, the ToxCast chemicals were divided into two groups (spanning two independent cultures of hepatocytes from separate donor preparations (Hu778: ToxCast plates 1 and 2; Hu776: ToxCast plates 3 and 4). Each preparation of human hepatocyte cultures was treated with respective vehicle control, medium only control, set of six positive controls/reference chemicals for the five hepatic receptor pathways, and a subset of eight of the ToxCast chemicals (indoxacarb, pyrithiobac-sodium, norflurazon, cyhalofop-butyl, methomyl, thiram, acetochlor, and propiconazole). These replicate data, coupled with internal replicates designed within the blinded ToxCast chemical library, provided additional data to evaluate interindividual differences between hepatocyte preparations and their potential impact on chemical profiles.Cell morphology and integrity were evaluated using phase-contrast microscopy as an indicator of hepatocyte cell health (Tyson & Green, 1987). Cultures for each treatment group (i.e., media, vehicle [0.2% DMSO], positive control inducers [multiple concentrations], and the ToxCast chemicals [multiple concentrations]) were observed and cell morphology was assessed relative to vehicle control cultures at each harvest time point (0, 6, 24, or 48 h). […] Images were evaluated at the conclusion of the study to assess changes in cell integrity and account for the effects of chemical exposure on uncharacteristic changes in concentration-dependent gene expression profiles. The results from these determinations of apparent cytotoxicity were annotated (yes/no) alongside the corresponding qNPA data for reference.At the conclusion of each treatment period, hepatocyte cultures (96-well) were washed with 1 volume of HBSS, lysed by addition of 25 ul ArrayPlate lysis buffer (HTG, Tucson, AZ), and 70 ul/well of Denaturation Oil, denatured by incubation at 95C for 10 min, and frozen at approximately -70C until analysis by nuclease protection assay (qNPA) (Roberts et al., 2007). For qNPA analysis, cell lysates were thawed at 50C for approximately 30 min, qNPA probes were added, and samples were incubated at 95C for 10 min to begin the detection process by denaturing the target RNA, dissociating the duplexes and secondary structure hybridization. At the conclusion of the hybridization period, S1 nuclease reagent was added to each sample to digest all nonprotected nucleotides at 50C for 60-90 min. […]

Q: How did the outcome turn out when `C=CCC1=C(C)C(OC(=O)C2C(C=C(C)C)C2(C)C)CC1=O` (centres undefined) was run?
A: The outcome was “inactive”.

Q: How did the outcome turn out when `CCCCOC(=O)c1ccccc1C(=O)OCCCC` was run?
A: The outcome was “inactive”.

Q: Which outcome does the source give for `COC(=O)C(C)Oc1ccc(Oc2ccc(Cl)cc2Cl)cc1` (centres undefined) here?
A: The outcome was “inactive”.

Q: What about the AC50 of the same molecule?
A: Its AC50 is 35.6 µM (active).

Q: With `O=C(O)COc1nc(Cl)c(Cl)cc1Cl` as the molecule, how does the outcome read?
A: Its outcome is “inactive”.

Q: Which outcome does the source give for `CS/C(C)=N/OC(=O)N(C)SN(C)C(=O)O/N=C(\C)SC` here?
A: The outcome was “inactive”.

Q: How did the outcome turn out when `CCON=C(CC)C1=C(O)CC(c2c(C)cc(C)cc2C)CC1=O` (centres undefined) was run?
A: The outcome was “inactive”.

Q: How did the outcome turn out when `Cc1cc(Cl)ccc1OCC(=O)O` was run?
A: The outcome was “inactive”.

Q: Which outcome does the source give for `COP(N)(=O)SC` (centres undefined) here?
A: The outcome was “inactive”.

Q: Which outcome does the source give for `CCOP(=S)(OCC)SCn1c(=O)oc2cc(Cl)ccc21` here?
A: The outcome was “inactive”.

Q: Which outcome does the source give for `COC(=O)c1ccccc1C(=O)OC` here?
A: The outcome was “inactive”.

Q: `CC(Oc1ccc(Cl)cc1Cl)C(=O)O` (centres undefined) was tested. Which outcome did it give?
A: The outcome was “inactive”.

Q: With `COc1nc(C)nc(NC(=O)NS(=O)(=O)c2ccccc2CCC(F)(F)F)n1` as the molecule, how does the outcome read?
A: The outcome was “inactive”.

Q: `C#CCOS(=O)OC1CCCCC1Oc1ccc(C(C)(C)C)cc1` (centres undefined) was tested. Which outcome did it give?
A: The outcome was “inactive”.

Q: Which outcome does the source give for `N#CC(CCc1ccc(Cl)cc1)(Cn1cncn1)c1ccccc1` (centres undefined) here?
A: The outcome was “inactive”.

Q: For `CC1COC(Cn2cncn2)(c2ccc(Oc3ccc(Cl)cc3)cc2Cl)O1` (centres undefined), which outcome is on record?
A: Its outcome is “inactive”.

Q: Which outcome does the source give for `O=C(O)c1nc(Cl)ccc1Cl` here?
A: Its outcome is “inactive”.

Q: Which outcome does the source give for `COC(=O)N(OC)c1ccccc1COc1ccn(-c2ccc(Cl)cc2)n1` here?
A: The outcome was “inactive”.

Q: For `CC(C)(C)c1ccc(CSc2cnn(C(C)(C)C)c(=O)c2Cl)cc1`, which outcome is on record?
A: Its outcome is “inactive”.
